{"source": "PubChem BioAssay AID743282", "about": "(The Scripps Research Institute Molecular Screening Center, 2014)", "note": "Hit rate of the full screen: of about 2,000 compounds, about 170 (8.5%) were called active. A selection follows. A number with no mark means an inactive call.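 The calls were made as follows: active = average inhibition above the solvent-only control mean plus 3 SD (cut at about 6% in these data); inactive = the rest.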"}
{"test": "BODIPY product fluorescence quenching artefacts – biochemical, QFRET, 535nm, artefact control for HGIII-sPLA2 inhibitor project, confirmation (AID 743282);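 also: 0% = DMSO with substrate plus product and 100% = DMSO with substrate alone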", "details": "BODIPY FL product fluorescence interference, at 12.2 µM, active compounds read high"}
{"smiles": "CC(=O)NC(c1cccs1)c1cc(Br)c2cccnc2c1O", "note": "(stereo unspecified)", "inhibition": "1.21%"}
{"smiles": "CN(C)S(=O)(=O)c1cccc(NC(=S)N/N=C/C(=O)c2ccccc2)c1", "inhibition": "5.77%"}
{"smiles": "Cc1cc(-n2nc(C)cc2C)n2ncc(-c3ccccc3)c2n1", "inhibition": "-10.6%"}
{"smiles": "NC(Cc1ccccc1)c1csc(Nc2cc(Oc3ccccc3)ncn2)n1", "note": "(stereo unspecified)", "inhibition": "-10.4%"}
{"smiles": "CC(C)(C)c1cc2cccnc2n1Cc1cccc(F)c1", "inhibition": "-9.11%"}
{"smiles": "Cc1ccc(-c2csc(NNC(=O)c3ccccc3)n2)cc1", "inhibition": "6.07% (active)"}
{"smiles": "Cc1ccccc1NC(=O)C1CCN(c2ncccn2)CC1", "inhibition": "-0.85%"}
{"smiles": "S=c1[nH]nc(-c2ccco2)n1/N=C/c1ccccc1", "inhibition": "-0.08%"}
{"smiles": "Cc1c(C(=O)N/N=C/c2ccccc2)[nH]c2c([N+](=O)[O-])cccc12", "inhibition": "-10.6%"}
{"smiles": "COCCCNC(=O)CNC(=S)N(Cc1cc(OC)c(OC)c(OC)c1)C1CCCC1", "inhibition": "-10.5%"}
{"smiles": "Nc1[nH]c(C(=O)c2ccccc2)c(-c2ccc(Br)cc2)c1C(=O)NC1CC1", "inhibition": "-0.53%"}
{"smiles": "Cc1ccc(NC(=S)NNC(=O)CSc2nnc(SCc3ccccc3Cl)s2)cc1", "inhibition": "0.65%"}
{"smiles": "O=C(NNC(=S)NC1CC2CCC1C2)c1ccc(Cl)cc1", "note": "(stereo unspecified)", "inhibition": "0.11%"}
{"smiles": "O=C(N/N=C/c1cc(Cl)cc([N+](=O)[O-])c1O)C(O)(c1ccccc1)c1ccccc1", "inhibition": "5.59%"}
{"smiles": "Cc1cccc(N2CCN(c3ccc(NC(=O)/C=C\\C(=O)O)cc3)CC2)c1", "inhibition": "3.01%"}
{"smiles": "COc1ccccc1OCC(=O)OCn1c(SC)nnc(C)c1=O", "inhibition": "0.95%"}
{"smiles": "C/C(=N\\NC(=S)Nc1ccc(C)cc1)c1cc2ccccc2o1", "inhibition": "-2.09%"}
{"smiles": "CCCCn1c(=S)[nH]c2ccccc2c1=O", "inhibition": "-2.71%"}
{"smiles": "Cc1nnc(Sc2nc3c(c(=O)[nH]c(=O)n3C)n2Cc2ccccc2)s1", "inhibition": "-6.93%"}
{"smiles": "COc1cccc(NC(C)=[N+](C)CCNS(=O)(=O)c2ccc(Cl)cc2)c1", "inhibition": "-14.7%"}
{"smiles": "Cc1cc(NCCc2c[nH]c3ccccc23)ccc1Oc1cccnc1", "inhibition": "-3%"}
